# HP1b chromo inh: inhibitors of HP1-beta chromodomain binding to methylated histone tails; Potency, µM (highest dose often 114 µM), for the others: at the top dose activity change, negative = inhibition, hits mostly inhibitors; AlphaScreen HP1-beta / biotin-H3K9me3 peptide binding; P83916; 390,000 tested, 0.56% active; note: nearly all actives have a fitted effect of over 70% in size
#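 AlphaScreen: HP1-beta (50 nM) preformed 30 min with biotin-H3(1-18)K9me3 peptide (50 nM) in PBS pH 7.4, 0.01% Tween-20. Compound added for 30 min at RT, then streptavidin donor/nickel chelate acceptor beads (10 ug/mL) for 30 min.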
# JMJD2A Tudor: JMJD2A Tudor domain (human) inhibition. O75164. AlphaScreen JMJD2A-Tudor / H3K4me3 peptide binding. Potency, µM (titrated, usually from 114 µM), without a hit: at the top dose activity change, negative = inhibition, actives largely listed as inhibitors. 390,000 tested, 4.4% active; note: % is set by controls: 0 for no effect and ±100 for the full control effect; nearly all actives have a fitted effect of over 50% in size
# Target sequence (O75164 whole entry, looked up, the tested form may be a part): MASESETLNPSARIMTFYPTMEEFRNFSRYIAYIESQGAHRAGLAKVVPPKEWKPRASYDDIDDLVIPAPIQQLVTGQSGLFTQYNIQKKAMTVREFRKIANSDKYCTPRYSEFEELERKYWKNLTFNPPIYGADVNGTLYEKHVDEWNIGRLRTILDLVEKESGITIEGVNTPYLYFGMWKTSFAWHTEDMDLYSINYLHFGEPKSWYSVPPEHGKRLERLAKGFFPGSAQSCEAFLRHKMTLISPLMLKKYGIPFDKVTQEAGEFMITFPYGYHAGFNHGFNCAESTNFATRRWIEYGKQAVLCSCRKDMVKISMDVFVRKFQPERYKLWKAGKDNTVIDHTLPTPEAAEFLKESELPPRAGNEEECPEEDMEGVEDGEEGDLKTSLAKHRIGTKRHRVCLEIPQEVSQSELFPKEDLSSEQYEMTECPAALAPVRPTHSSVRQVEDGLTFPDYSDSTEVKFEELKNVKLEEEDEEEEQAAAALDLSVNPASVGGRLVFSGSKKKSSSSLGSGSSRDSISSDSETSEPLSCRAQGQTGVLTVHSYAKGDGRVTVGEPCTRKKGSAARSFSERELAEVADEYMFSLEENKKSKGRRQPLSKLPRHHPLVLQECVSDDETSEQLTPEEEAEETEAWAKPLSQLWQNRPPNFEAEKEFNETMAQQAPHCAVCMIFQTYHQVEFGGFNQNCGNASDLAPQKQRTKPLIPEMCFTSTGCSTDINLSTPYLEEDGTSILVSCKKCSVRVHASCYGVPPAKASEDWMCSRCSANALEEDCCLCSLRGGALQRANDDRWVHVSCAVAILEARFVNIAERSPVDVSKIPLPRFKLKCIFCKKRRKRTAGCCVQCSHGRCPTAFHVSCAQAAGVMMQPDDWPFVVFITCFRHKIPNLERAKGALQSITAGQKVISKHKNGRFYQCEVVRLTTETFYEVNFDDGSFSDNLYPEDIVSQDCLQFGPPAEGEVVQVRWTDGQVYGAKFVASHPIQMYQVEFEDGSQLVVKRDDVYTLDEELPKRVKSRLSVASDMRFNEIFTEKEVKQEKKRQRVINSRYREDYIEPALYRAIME
# L3MBTL1 block: blocks human L3MBTL1 | Q9Y468 | AlphaScreen L3MBTL1–H3K9me1 peptide binding | Potency, µM (series often up to 57.1 µM), for the others: at the top dose activity, negative = inhibition, actives largely listed as inhibitors | 230,000 tested, 0.66% active | AID 485360; note: % is set by controls: 0 for no effect and ±100 for the full control effect; nearly all actives have a fitted effect of over 60% in size
#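 Displacement of a biotinylated histone H3(1-15) peptide monomethylated at Lys9 (75 nM) from L3MBTL1 (50 nM) was measured by AlphaScreen after a 30 min room-temperature compound incubation; cefsulodin titration served as intraplate control.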
# BAZ2B block: blocks human BAZ2B; Q9UIF8; 360,000 tested, 4.4% active; AlphaScreen BAZ2B-H3K14Ac peptide displacement; Potency, µM (series often up to 114 µM), without a hit: top-dose activity change, negative = inhibition, hits mostly inhibitors; note: % is set by controls: 0 for no effect and ±100 for the full control effect; nearly all actives have a fitted effect of over 60% in size
#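 BAZ2B 50 nM plus b-H3(5-23)K14Ac 50 nM, PBS pH 7.4/0.01% Tween-20, 30 min RT; compound added (max 110 uM), 30 min RT; streptavidin donor/Ni-chelate acceptor beads 10 ug/mL final, 20 min dark; AlphaScreen read.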
# G9a inh: blocks human histone lysine methyltransferase G9a; G9a H3K9 monomethylation, AlphaScreen, 2 h; Potency, µM (series often up to 102 µM), for inactives: at the top dose activity, negative = inhibition, hits mostly inhibitors; 350,000 tested, 8.8% active; AID 504332; note: % is set by controls: 0 for no effect and ±100 for the full control effect; nearly all actives have a fitted effect of over 75% in size
#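 Signal arises when biotinylated H3K9 peptide, once monomethylated, bridges streptavidin donor and antibody-captured acceptor beads. Enzyme at 20 nM was preincubated 15 min with test compounds; peptide 500 nM and SAM 20 uM then reacted for 2 h.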
# Sfp inh: Sfp phosphopantetheinyl transferase inhibition | Q9F4F7 | Biochemical Sfp PPTase activity, qHTS | Potency, µM, for the others: largest response in the series, negative = inhibition, usual class: inhibitors | 310,000 tested, 3.5% active | AID 1490;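 note: the enzyme is Sfp with the accession as filed and its product quenches rhodamine fluorescence; 0% = enzyme reaction without inhibitor and -100% = no enzyme wells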
#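 Compounds were incubated with enzyme (final 15 nM) for 15 min at room temperature before substrate addition started the reaction. Fluorescence at 525 nm excitation, 598 nm emission was recorded immediately and after 30 minutes.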
# * marks the source's active call; other numbers are inactive results; u = inconclusive; x = no result shown; [ ] = remark or other dose. Only some compounds are listed: those with a hit (about 12% of all), similar ones and a draw of the others. Calls come from the whole dose curve; as a rule, active = well fitted curve in the direction sought with a large enough effect; inconclusive = small, poorly fitted or top-dose-only effect, or another doubt; inactive = no such curve, though single readings can be large; an effect the other way counts as inactive or inconclusive. Potency is the fitted concentration of half-maximal effect.
SMILES,HP1b chromo inh,JMJD2A Tudor,L3MBTL1 block,BAZ2B block,G9a inh,Sfp inh
COc1cc(/C=N/NC(=O)CC2(C)OCCO2)cc(Br)c1O,25%,-7%,x,4%,-36%,-4%
CN1/C(=C/C(=O)C2CCC2)Sc2ccccc21,31%,-20%,-10%,u,u,u
CCOc1ccc(-n2c(=O)c3c4c(sc3n(Cc3cccc(Cl)c3)c2=O)CCCC4)cc1,26%,0%,x,-10%,-2%[59 µM],x
COc1ccc(N2C(=O)C(CC(=O)Nc3ccccc3)N(CCC3=CCCCC3)C2=O)cc1 (stereo not drawn),46%,-4%,x,-3%,-2%[59 µM],x
CC1(C)CC(=O)C(C=Nc2cccnc2/N=C/C2=C(O)CC(C)(C)CC2=O)=C(O)C1,3%,-10%,x,0%,u,20%
CC1=CC(C)(C)Nc2ccc(Cc3ccc4c(c3)C(C)=CC(C)(C)N4)cc21,u,18µM*,u,14µM*,10µM*,-3%
CC1CCCC(C)N1C(=O)Cn1cc(/C=C2/C(=O)Nc3ccccc32)c2ccccc21 (stereo not drawn),u,u,x,u,10µM*,6%
O=C(Nc1ccc(CN2CCOCC2)cc1)c1ccc(-c2cccc(Cl)c2)o1,-13%,-34%,u,u,18µM*,-26%
CCN(CC)C(=O)CSc1nc(N)c(C(=O)Nc2ccc(OC)cc2)s1,10%,-27%,0%,-24%,-5%[59 µM],1%
CN1C(=O)C(O)(CC(=O)/C=C/c2ccco2)c2cc(Br)ccc21 (stereo not drawn),8%,-35%,-14%,-28%,35µM*,45µM*
CC(=O)Nc1ccc(/C=N/Nc2nc3ccccc3s2)cc1,41%,-5%,0%,-1%,-3%,-8%
C=C1c2cccc(C(F)(F)F)c2O[C@H](C(=O)OCC)C1OC (mixture of isomers),x,x,x,x,34%,1%
Cc1noc(C)c1C(=O)N1CCC2(CCCN(C(=O)Nc3ccccc3)C2)CC1,x,x,x,x,3%[12.7 µM],14%
Cc1nc2nncn2c(NCc2ccc(Cl)cc2)c1C,46%,5%,x,-1%,1%[59 µM],x
C/C(=N\NC(=S)NCCc1ccccc1)c1cccc(Br)c1,-14%,-22%,-2%[11.4 µM],40µM*,-37%,-3%
CCOC(=O)[C@H](CCc1ccccc1)N[C@@H](C)C(=O)N1C(=O)N(C)C[C@H]1C(=O)O,x,x,x,x,-30%[12.7 µM],-4%
CCCCOC(=O)c1ccc(NC(=S)NC(=O)c2c(Cl)cnn2CC)cc1,38%,3%,-1%,1%,43%[12.7 µM],45µM*
O=C(COc1ccc(F)cc1)N/N=C/c1cccc2cccnc12,36%,89µM*,x,x,x,x
c1ccc(Sc2cccc3ccccc23)c(CNC2=NCCN2)c1,-21%,32µM*,-2%,u,16µM*,-20%
CC(=O)OCCBr,x,x,x,x,x,-11%
Cc1ccc(-c2cc3ncc4c(n3n2)-c2cc(Cl)ccc2OC4)cc1,46%,-10%,x,2%,30%[59 µM],x
Fc1ccc(Nc2c(-c3c[nH]c4ccccc34)nc3ccccn23)cc1,u,35µM*,x,u,u,x
CCN(CC)c1ccc(-n2c(C)c(C(C)=O)c(C(C)=O)c2C)cc1,u,89µM*,-5%,x,u,-7%
CC(=O)c1cc(-c2ccc(F)cc2)n(CCC(=O)Nc2nc3c(C)cccc3s2)c1C,26%,-5%,x,0%,3%[59 µM],x
COC(=O)C(Cc1c[nH]c2ccccc12)NC(=O)COc1cccc(C)c1 (stereo not drawn),29%,-25%,x,-26%,0%[59 µM],x
SMILES,HP1b chromo inh,JMJD2A Tudor,L3MBTL1 block,BAZ2B block,G9a inh,Sfp inh
COc1cc(OC)c(NS(=O)(=O)c2ccc3c(c2)CCCN3C(C)=O)cc1Cl,24%[57 µM],-13%,x,1%,0%[59 µM],x
CC12CCC(C(=O)NCc3ccco3)(OC1=O)C2(C)C (stereo not drawn),9%,-13%,x,-30%,-23%[12.7 µM],16%
O=C(NCCCn1ccnc1)c1ccc2nccnc2c1,20%,-11%,x,50µM*,x,6%
CCCCCCCCCn1c2c(c(=N)c3c1CCC3)CCCC2,-4%,-22%,0%,2%,-39%,45µM*
COc1ccc(N2CCN(C(=O)c3ccc(C(C)(C)C)cc3)CC2)cc1,u,56µM*,x,45µM*,u,u
COc1cc2c(s1)c1cnn(Cc3ccccc3F)c(=O)c1n2C,x,-30%,x,x,x,x
CC1(C)Cc2c(c(N3CCOCC3)nc3sc4c(NCc5ccco5)nnnc4c23)CS1,10%,-8%,21%[11.4 µM],-32%,18µM*,u
CC(C)c1nn2c(=O)cc(COC(=O)c3cccs3)nc2s1,-19%,-15%,x,-3%,11%[59 µM],x
CCCCn1c(/C=N/Nc2nc3ccccc3[nH]2)nc2ccccc21,4%,u,u,u,38%[59 µM],u
O=C(Nc1nnc(S(=O)(=O)N2CCCc3ccccc32)s1)c1ccccc1Br,44%,0%,x,-16%,-29%[59 µM],x
COc1ccc(-n2nc(C(=O)N3CCN(c4cccc(C)c4C)CC3)c3c4ccccc4n(C)c3c2=O)cc1,43%,-8%,x,x,6%[59 µM],x
CNCCc1cnc(CCC(c2ccccc2)c2ccccc2)[nH]1,x,x,x,x,10µM*,x
O=c1c2ccccc2oc2ccc(NCCCn3ccnc3)cc12,39%,u,-8%,50µM*,x,10%
CC(=O)Nc1ccc(NC(=O)C(C)N2CCN(S(=O)(=O)c3ccc(C)cc3)CC2)cc1 (stereo not drawn),16%,-5%,4%,-11%,10%,3%
COc1cc(OC)c(-c2nn3c(-c4ccco4)nnc3s2)cc1OC,-22%,-33%,-11%,-8%,45µM*,3%
O=C(O)c1ccc(NC2=C/C(=N/S(=O)(=O)c3ccccc3)c3ccccc3C2=O)cc1,u,50µM*,x,20µM*,13µM*,-11%
Cc1ccc(NC(=O)CSCC(=O)Nc2ccc(N3CCOCC3)cc2N2CCOCC2)cc1,7%,-19%,3%,9%,50µM*,x
C[N+]1(CCn2ccc3ccccc32)CCCCC1,-5%,25µM*,0%,-5%,50µM*,20%
S=c1[nH]nc(COc2ccc(Cl)cc2)n1Cc1ccccc1,23%,-18%,-5%,-17%,u,26%
CCC1=NN2C(=N)/C(=C\c3ccc(OCCOc4ccc(NC(C)=O)cc4)cc3)C(=O)N=C2S1,23%,-23%,x,-28%,0%,7%

# Screening results from PubChem.
